A selection: hits, their analogues and other compounds. The true share with any hit is near 18%.
VDR inh: Inhibitors of the vitamin D receptor (VDR): qHTS; Vitamin D3 receptor (Homo sapiens), P11473; VDR-SRC2-3 peptide fluorescence polarization, 2 h; Potency, µM, for the others: max response, negative = inhibition, hits mostly inhibitors; 400,000 tested, 0.93% active; AID 504847, 2011
Target sequence (P11473 whole entry, looked up): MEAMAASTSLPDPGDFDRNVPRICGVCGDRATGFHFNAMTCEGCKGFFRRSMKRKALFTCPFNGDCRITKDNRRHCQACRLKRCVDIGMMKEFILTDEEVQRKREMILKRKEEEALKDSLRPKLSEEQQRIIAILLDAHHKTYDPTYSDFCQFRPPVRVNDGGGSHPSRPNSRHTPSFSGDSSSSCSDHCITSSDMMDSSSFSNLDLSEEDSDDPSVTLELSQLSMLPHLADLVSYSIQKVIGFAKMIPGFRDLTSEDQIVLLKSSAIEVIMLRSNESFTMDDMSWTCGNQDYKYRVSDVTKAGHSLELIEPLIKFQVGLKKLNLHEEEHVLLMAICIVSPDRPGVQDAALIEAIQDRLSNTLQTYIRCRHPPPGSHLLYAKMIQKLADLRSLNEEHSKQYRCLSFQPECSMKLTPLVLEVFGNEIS
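VDR–SRC2-3 interaction, FP format. Cmpds 23 nl via pintool, brief spin, 2 h ambient incubation.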
TDP1 inh: qHTS Assay for Inhibitors of Tyrosyl-DNA Phosphodiesterase (TDP1). recombinant TDP1, AlphaScreen DNA substrate cleavage. AID 485290, 2010. Potency, µM (doses to about 130 µM), inactives show top-dose activity change, negative = inhibition, hits mostly inhibitors. Tyrosyl-DNA phosphodiesterase 1 (Homo sapiens), Q9NUW8. 350,000 tested, 0.28% active; also: nearly all actives have a fitted effect of over 40% in size
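Compounds were preincubated with Tdp1 (1 nM final) for 15 min at room temperature before substrate (15 nM final) started a 5 min reaction; beads (10 ug/ml final) were then added for 10 min before AlphaScreen detection.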
PLK1 PBD inh: qHTS for Inhibitors of PLK1-PDB (polo-like kinase 1 - polo-box domain): Primary Screen | Plk1 PBD binding of FITC phosphopeptide, fluorescence polarization | Potency, µM, for inactives: max response, negative = inhibition, most hits filed as inhibitors | 360,000 tested, 2.8% active; also: series mostly up to about 57 µM; nearly all actives have a fitted effect of over 65% in size
GCN5L2 inh: qHTS Assay for Inhibitors of GCN5L2; GCN5L2 HAT assay, ThioGlo1 CoA-SH fluorescence; 390,000 tested, 0.21% active; Histone acetyltransferase KAT2A (Homo sapiens), Q92830; Potency, µM (series often up to 58.9 µM), for the others: at the top dose activity change, negative = inhibition, usual class: inhibitors; AID 504327, 2011
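ThioGlo1-coupled HAT assay: 20nM GCN5L2, 70uM acetyl-CoA, 75uM H3(1-25) peptide, pH 7.5. Fluorescence read at 340/540nm at start and after 20 min at room temperature.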
DT40 TDP1 no CPT: qHTS for Inhibitors of human tyrosyl-DNA phosphodiesterase 1 (TDP1): qHTS in cells in absence of CPT. DT40 Tdp1-/- hTDP1 cells, no CPT, ATP luminescence, 48 h. Potency, µM (doses to about 46.2 µM), for the others: top-dose activity change, negative = growth inhibition, usual class: inhibitors. 420,000 tested, 15% active; also: nearly all actives have a fitted effect of over 55% in size
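Seeded 400 DT40-hTDP1 cells/well (vehicle DMSO, no 20 nM CPT); pinned compounds; ≥48 hr at 37 °C; CellTiter-Glo luminescence as viability measure.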
TDP1 cell CPT: qHTS for Inhibitors of human tyrosyl-DNA phosphodiesterase 1 (TDP1): qHTS in cells in presence of CPT. chicken DT40 Tdp1-/-;hTDP1 cells + 20 nM CPT, ATP luminescence, 48 h. Potency, µM (titrated, usually from 46.2 µM), without a hit: at the top dose activity change, negative = growth inhibition, usual class: inhibitors. 420,000 tested, 12% active; also: nearly all actives have a fitted effect of over 55% in size
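Chicken DT40 Tdp1-/- cells complemented with human TDP1, 400 cells/well, exposed to compounds plus 20 nM camptothecin for at least 48 h at 37 C; viability read as ATP content by CellTiter-Glo luminescence.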
Active calls of the source: *; u = inconclusive; x = no result given. Calls follow the shape of the dose curve; as a rule, active = well fitted curve in the direction sought with a large enough effect; inconclusive = small, poorly fitted or top-dose-only effect, or another doubt; inactive = no such curve, though single readings can be large; an effect the other way counts as inactive or inconclusive. % is scaled to controls: 0 for no effect and ±100 for the full control effect; potency is read from the fitted curve at half-maximal effect.

SMILES | VDR inh | TDP1 inh | PLK1 PBD inh | GCN5L2 inh | DT40 TDP1 no CPT | TDP1 cell CPT
CC(C)Oc1ccc(CN2CCC(n3nccc3NC(=O)C3CC3)CC2)cc1 | 0.6% | 1.2% | 0.0% | -17.5% | 1.7% | -6.0%
CCOC(=O)[C@]12CCCC=C1N(Cc1ccccc1)C(=O)[C@H](CC(=O)NCc1cccc3ccccc13)C2 | x | x | -0.9% | x | -29.8% | 18.4µM*
COCCNC(=O)c1onc(CSc2cc(C)cc(C)c2)c1C(=O)NCCOC | -12.2% | -1.2% | 5.8% | -6.7% | -29.3% | -3.0%
O=C(NC(=S)Nc1ccc(Br)cn1)c1cccs1 | 9.5% | 0.6% | -4.0% | -1.6% | u | u
Cc1cccc(CCNC(=O)c2ccc(CSCc3cccc(Cl)c3)o2)c1 | -1.3% | -8.5% | x | -2.9% | u | u
Cc1ccc(Cc2c(-c3cccc(Cl)c3)nc3c(C)cc(Br)cn23)cc1 | x | x | -6.0% | x | 20.6µM* | 14.6µM*
OCC1OC(c2ccccc2)OC2COC(c3ccccc3)OC12 (configuration not stated) | 0.4% | x | -6.6% | x | -19.1% | -2.3%
O=C(NCc1ccc(Cl)cc1)c1cc2cccc3c2n1CCS3 | -3.2% | -8.5% | x | -10.0% | 16.4µM* | u
COc1ccc(-c2cc(-c3ccc4c(c3)NC(=O)CO4)nc3c2COc2ccc(F)cc2-3)cc1 | -15.9% | -3.2% | x | 5.0% | 1.46µM* | u
O=C(OCC(=O)N1CCCc2ccccc21)c1c(F)cccc1F | -2.5% | 2.1% | -8.1% | 1.4% | 12.9% | 13.3%
COc1ccccc1N=c1oc2c(OC)cccc2cc1C(=O)NCc1ccco1 | -4.5% | -2.0% | -4.4% | -3.3% | u | u
O=C(c1ccco1)N1CCC2(CC1)CN(c1ccc(-c3ccccc3)cc1)C2 | -16.0% | x | x | -13.0% | 9.2µM* | 7.31µM*
C=CCNC1=C(Cl)C(=O)N(c2cccc(Cl)c2Cl)C1=O | -19.3% | -2.0% | -6.8% | -7.5% | -15.4% | 5.6%
COc1ccc(OC(=O)c2cn(-c3cccc(OC)c3)c(=O)c3ccccc23)cc1 | 0.3% | 5.5% | x | -9.5% | u | u
Cc1ccc(Cn2c(=O)c3c(nc4n3CCCN4Cc3ccccc3)n(C)c2=O)cc1 | 18.3% | 6.1% | -1.0% | -6.4% | u | -5.9%
Cc1[nH]c(=S)[nH]c(=O)c1Cc1c(O)ccc2ccccc12 | -28.8% | x | u | x | u | 2.9%
COc1ccc(S(=O)(=O)N2CCOc3ccccc32)cc1 | 35.4% | x | -8.3% | -17.9% | 3.66µM* | 5.17µM*
COc1ccccc1NC(=O)C1=C(C)Nc2nc(-c3ccco3)nn2C1c1ccccc1F (configuration not stated) | -16.9% | x | x | -10.3% | u | 16.4µM*
CCOC(=O)[C@]12CCC=C1N(Cc1cccc3ccccc13)C(=O)[C@H](CC(=O)NCCCOC)C2 | x | x | -5.8% | x | 14.6µM* | 18.4µM*
CCOC(=O)c1c(NC(=O)CSc2nnc(Cc3ccccc3)o2)sc(C(C)=O)c1C | 5.5% | 1.6% | 1.8% | -4.5% | 20.6µM* | 20.6µM*
CC(=O)c1cccc(-c2ccnc3c2CC(C(=O)NCC2CCOCC2)O3)c1 (configuration not stated) | x | x | -8.5% | x | 2.91µM* | 3.66µM*
Cn1c(-c2nonc2N)nc2ccccc21 | 1.9% | 2.7% | 1.0% | -17.2% | 6.2% | 1.3%
OC(c1cccc(Cl)c1)c1nc(-c2ccccc2)cs1 (configuration not stated) | x | x | -3.3% | x | -19.0% | u
Cc1cc(C)c2c(N)c(C(=O)N3CCc4ccccc4C3)sc2n1 | 7.5% | -6.0% | -6.7% | -0.5% | 29.1µM* | u

Compound activity deposited in PubChem BioAssay by National Center for Advancing Translational Sciences (NCATS).
